# Bioassay records deposited in PubChem by National Center for Advancing Translational Sciences (NCATS).
# HPGD block: qHTS Assay for Inhibitors of HPGD (15-Hydroxyprostaglandin Dehydrogenase); 15-hydroxyprostaglandin dehydrogenase [NAD(+)] (Homo sapiens), P15428; purified HPGD, NADH fluorescence kinetic, PGE2 substrate; Potency, µM, for the others: at the top dose activity change, negative = inhibition, usual class: inhibitors; actives 4.3% (n = 150,000); also: potency is read from the fitted curve at half-maximal effect
#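 20 nM HPGD preincubated 15 min at room temperature with compound in 50 mM Tris-HCl pH 8, 0.01% Tween 20. Started with 1 mM NAD+ and 30 uM prostaglandin E2; NADH fluorescence (360/450 nm) read 5 times over 30-s intervals, last minus first.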
# PNC assembly inh: High Content Assay for Compounds that inhibit the Assembly of the Perinucleolar Compartment; PC3M PTB-GFP, PNC prevalence imaging, 16 h; hits give low values; activity change (PNC), negative = inhibition, % at 10 µM; actives 3.1% (n = 140,000); AID 2417, 2010;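 active = readout at or below -70, meaning at least 70% loss of cells showing the perinucleolar compartment, a nuclear body marking cancer cells; inconclusive = readout between -30 and a set limit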;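 also: plate controls were DMSO wells for no effect and camptothecin positive control wells for full effect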
#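 Compounds are pinned in duplicate onto adhered PC3M cells stably expressing GFP-tagged PTB and incubated 16 h at 37 C. Cells are then fixed, nuclei stained with Hoechst, and PNC-positive cells counted.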
# ALDH1A1 block: qHTS Assay for Inhibitors of Aldehyde Dehydrogenase 1 (ALDH1A1) | Purified ALDH1A1, NADH fluorescence, propionaldehyde substrate | Aldehyde dehydrogenase 1A1 (Homo sapiens), P00352 | AID 1030, 2008 | actives 7.3% (n = 220,000) | Potency, µM (highest dose often 75.3 µM), for the others: at the top dose activity, negative = inhibition, actives largely listed as inhibitors;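 also: potency is read from the fitted curve at half-maximal effect; plate controls were no enzyme wells and a reference inhibitor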
# IMPase Li cell: qHTS Assay for Identifying the Cell-Membrane Permeable IMPase Inhibitors: Potentiation with Lithium; CHO-M1 cells, IP1 TR-FRET (IP-One), carbachol + lithium; Potency, µM (top dose mostly 59.4 µM), for inactives: top-dose activity, negative = IMPase inhibition, most hits filed as inhibitors; actives 0.35% (n = 210,000); AID 1457, 2008; active = well fitted curve in the direction sought with a large enough effect; inconclusive = small, poorly fitted or top-dose-only effect, or another doubt; inactive = no such curve, though single readings can be large; an effect the other way counts as inactive or inconclusive;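 also: IP1 builds up when IMPase is blocked and the TR-FRET signal falls; potency is read from the fitted curve at half-maximal effect; plate controls were basal vehicle for no effect and high inhibitor control for full effect; nearly all actives have a fitted effect of over 50% in size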
#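 IP1 accumulation measured by competitive TR-FRET in lysed CHO-M1 cells after 30 min compound exposure at 37C, with a small lithium addition to potentiate weak responses. Hill-equation AC50 from ratio and donor-channel data.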
# IMPase inh: qHTS Assay for Identifying the Cell-Membrane Permeable IMPase Inhibitors. CHO-M1 cells, IP1 accumulation, HTRF TR-FRET ratio. AID 901, 2007. inhibition (IP1 accumulation), % at 46.1 µM. Inositol monophosphatase 1 (Rattus norvegicus), P97697. 120,000 tested, under 10 active; active = well fitted curve in the direction sought with a large enough effect in the signal ratio, not every such curve was filed as active; inconclusive = small, poorly fitted or top-dose-only effect, or a change in a side signal; inactive = no such curve, though single readings can be large or run the other way; the % refers to the signal ratio;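 also: cells stimulated with carbachol in lithium chloride buffer; plate controls were DMSO basal wells for no effect and reference inhibitor wells for full effect; higher means more IMPase inhibition seen as more IP1 and lower FRET ratio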
# Target sequence (P97697 whole entry, looked up): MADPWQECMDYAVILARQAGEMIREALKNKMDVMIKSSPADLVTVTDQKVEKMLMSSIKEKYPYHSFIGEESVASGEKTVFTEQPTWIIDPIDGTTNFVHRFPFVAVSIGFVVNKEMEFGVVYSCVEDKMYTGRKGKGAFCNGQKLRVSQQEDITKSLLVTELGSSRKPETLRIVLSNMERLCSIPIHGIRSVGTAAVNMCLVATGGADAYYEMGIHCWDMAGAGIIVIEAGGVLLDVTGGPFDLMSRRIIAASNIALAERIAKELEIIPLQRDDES
#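 Measured: the HTRF emission ratio (665/620 nm) plus the 620 nm donor channel, each fitted to the Hill equation to give AC50. Cells were CHO-M1 given compounds up to 46 uM and a 30 min carbachol stimulation at 37C.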
# NPSR antag: qHTS Assay for Antagonists of the Neuropeptide S Receptor: cAMP Signal Transduction | Q6W5P4 | CHO-NPSR cells, cAMP TR-FRET, antagonist mode | Potency, µM (titrated, usually from 38.3 µM), inactives show at the top dose activity change, negative = inhibition, most hits filed as inhibitors | actives 1% (n = 220,000) | AID 1461, 2008; active = well fitted curve in the direction sought with a large enough effect; inconclusive = small, poorly fitted or top-dose-only effect, or another doubt; inactive = no such curve, though single readings can be large; an effect the other way counts as inactive or inconclusive; also: potency is read from the fitted curve at half-maximal effect; nearly all actives have a fitted effect of over 50% in size
# Target sequence (Q6W5P4 whole entry, looked up): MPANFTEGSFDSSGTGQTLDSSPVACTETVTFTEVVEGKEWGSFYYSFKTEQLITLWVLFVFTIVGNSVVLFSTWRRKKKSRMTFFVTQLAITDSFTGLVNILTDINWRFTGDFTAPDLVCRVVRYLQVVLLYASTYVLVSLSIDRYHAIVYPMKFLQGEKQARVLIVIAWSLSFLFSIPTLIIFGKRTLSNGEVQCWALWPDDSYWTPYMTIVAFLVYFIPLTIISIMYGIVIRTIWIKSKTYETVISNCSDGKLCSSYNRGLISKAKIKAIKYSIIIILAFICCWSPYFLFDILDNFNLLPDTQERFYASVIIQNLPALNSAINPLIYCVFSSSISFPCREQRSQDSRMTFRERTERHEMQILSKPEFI
# * hit, by the source's call; ? = inconclusive; . = no result shown; [ ] = another dose, or the depositor's remark. Hits are enriched below; roughly 11% of the tested compounds scored in any of these assays. Unless noted, calls follow the shape of the dose curve; as a rule, active = well fitted inhibition curve with a large enough effect (not every such curve was filed as active); inconclusive = small, poorly fitted or top-dose-only effect, or another doubt; inactive = no such curve, though single readings can be large or run the other way. Unless noted, % is scaled to controls: 0 for no effect and ±100 for the full control effect.
SMILES,HPGD block,PNC assembly inh,ALDH1A1 block,IMPase Li cell,IMPase inh,NPSR antag
CCOC(=O)c1cc(-c2cccs2)nn1CCC#N,-14.1%,?,14.1µM*,-1.0%[38.3 µM],11.4,-11.4%[46.1 µM]
Cc1ccc(C(=O)N/N=C(\CC(C)C)c2ccccc2)cc1,-15.4%,-105.1*,-10.0%,3.1%,.,-1.8%
COC(=O)c1ccc(NC(=O)C(=O)N2CCN(C(=S)Nc3cccc(C)c3C)CC2)cc1,-3.0%,-5.4,-0.4%,-4.1%,8.5,-8.5%[46.1 µM]
CCn1c(N)c(C(=O)NCc2ccco2)sc1=S,22.4µM*,?,14.1µM*,19.2%[38.3 µM],2.8,-1.7%[46.1 µM]
CC1CCCN(c2ccc(C(=O)NCc3cccs3)cn2)C1 (configuration not stated),28.2µM*,?,?,-2.8%,12.8,-20.0%[46.1 µM]
NC(N)=Nc1nc2cc([N+](=O)[O-])ccc2o1,.,.,?,-4.1%,.,-11.4%
COCCn1c(NC(=S)NC(=O)C2CC2)cc(=O)[nH]c1=O,.,.,0.631µM*,7.6%,.,-1.6%
COc1cccc(C(=O)N2CCN(C(=O)Cc3ccccc3)CC2)c1,.,.,-4.6%,-1.8%,.,6.0%
Cc1cccc(OCC(O)Cn2c(NCc3cccnc3)nc3c2c(=O)[nH]c(=O)n3C)c1 (configuration not stated),-7.4%,-2.5,4.8%,-11.4%[38.3 µM],11.9,?
COc1cc(NC(=O)CSc2c3c(nc4ccccc24)CCC3)cc(OC)c1OC,.,-6.2,9.2%,.,-2.7,-23.7%[46.1 µM]
O=C1NC(c2ccc(-c3ccccc3[N+](=O)[O-])o2)C(C(=O)c2ccc(F)cc2)C(O)(C(F)(F)F)N1 (configuration not stated),-3.5%,-22.2,?,-3.0%,-4.0,-28.8%
CCCCCCC(=O)c1c(C)[nH]c(C(=O)OCC)c1C,-10.0%,-27.5,1.2%,25.8%[38.3 µM],12.7,?
O=C(CN1CCOc2ccccc21)NCc1ccco1,-27.0%,-105.7*,11.2µM*,25.0%[38.3 µM],1.3,-1.5%[46.1 µM]
CCN(C1CCS(=O)(=O)C1)S(=O)(=O)c1cccc([N+](=O)[O-])c1 (configuration not stated),.,.,-11.6%,2.7%,.,-0.4%
COCC(C)NC(=O)CSc1nnc(-c2cccc(S(=O)(=O)N3CCCCC3)c2)o1 (configuration not stated),.,.,6.0%,7.8%,.,0.9%
O=C(NNc1cccc(Cl)n1)Nc1cccc(C(F)(F)F)c1,-16.5%,42.4,20µM*,-3.3%,.,-5.3%
NC(=O)c1ccc(NC(=O)COC(=O)CCCc2c[nH]c3ccccc23)cc1,.,.,-12.5%,1.1%,.,-3.8%
Cc1cc(=O)[nH]c(SCC(=O)C23CC4CC(CC(C4)C2)C3)c1C#N,-18.4%,28.9,3.16µM*,18.5%[38.3 µM],-1.1,-23.8%[46.1 µM]
O=[N+]([O-])c1cccnc1N/N=C/c1ccccc1O,.,.,89.1µM*,8.8%,.,-20.1%
Cc1ccc(OCCN2CCN(c3nc(NCc4ccco4)c4ccccc4n3)CC2)cc1,-19.6%,?,?,27.2%,.,?
COCCn1c(SCC(=O)Nc2ccccc2OC)nc2c(oc3ccccc32)c1=O,.,.,?,19.0%,.,-47.1%
O=C(/C=C/c1ccccc1)N/C(=C\c1ccco1)C(=O)NCCO,-14.0%,70.9,5.0%,-12.6%[38.3 µM],1.3,-5.8%[46.1 µM]
CC(=O)c1cccc(NS(=O)(=O)c2ccc3c(c2)oc(=O)n3C)c1,-23.2%,?,22.4µM*,47.4%[38.3 µM],-8.2,-1.8%[46.1 µM]
Cc1c(C(=O)NCc2ccccc2)oc2ccc(S(=O)(=O)N3CCCC3)cc12,-4.1%,29.9,?,9.7%[38.3 µM],9.8,-25.5%[46.1 µM]
Cc1ccsc1/C=C(\C(=O)c1ccc(OC(C)C)cc1)c1nc2ccccc2o1,?,21.3,10.2%,14.4%,.,-57.7%
SMILES,HPGD block,PNC assembly inh,ALDH1A1 block,IMPase Li cell,IMPase inh,NPSR antag
O=C(NN1C(=O)/C(=C/c2cccnc2)SC1=S)C(c1ccccc1)c1ccccc1,-4.4%,63.0,-0.2%,8.4%[38.3 µM],5.1,-26.9%[46.1 µM]
COC(=O)CN1C(=O)C2(C(C#N)=C(N)Oc3n[nH]c(-c4cccs4)c32)c2ccccc21 (configuration not stated),-2.4%,?,2.24µM*,-18.4%[38.3 µM],-16.7,-7.0%[46.1 µM]
CC1(C)CC(=O)C(=Cc2cn(CCC#N)nc2-c2ccc(Cl)cc2)C(=O)C1,15.8µM*,-0.1,-6.4%,0.6%,.,-14.6%
Cc1[nH]nc2c1/C(=N/O)CC(c1ccccc1)C2 (configuration not stated),14.1µM*,36.5,-11.0%,-7.7%[38.3 µM],6.0,-28.6%[46.1 µM]
CC(C)(C)C(=O)Cn1ncc(Br)c(Br)c1=O,.,.,7.94µM*,-19.3%,.,-38.7%
CC1(C)Cc2nc3sc4c(SCC(=O)NCc5ccco5)ncnc4c3cc2CO1,14.1µM*,?,8.91µM*,?,12.2,-9.3%[46.1 µM]
CCn1nc(CC(=O)Nc2nnc(CC(=O)N3CCCCC3)s2)c2ccccc2c1=O,22.4µM*,-27.7,-6.5%,-14.6%[38.3 µM],3.4,-2.6%[46.1 µM]
Cn1c(-c2sc3cc(C(F)(F)F)cnc3c2-c2cccnc2)n[nH]c1=S,28.2µM*,38.4,?,13.8%[38.3 µM],3.0,-23.7%[46.1 µM]
Cc1ccc(-c2cc(C(=O)N/N=C/c3c(C)nn(-c4ccccc4)c3C)n[nH]2)s1,?,-115.1*,?,12.7%,-1.7,9.3%
CC(C)CN(C(=O)CSc1nnnn1-c1ccccc1)c1c(N)n(CC(C)C)c(=O)[nH]c1=O,.,.,?,-0.5%,.,-3.4%
O=c1/c(=C\c2cccnc2)sc2nc3ccccc3n12,-6.7%,2.2,1.8%,21.0%[38.3 µM],2.0,-8.8%[46.1 µM]
Cc1ccc(C(=O)CSc2nnc(-c3ccccc3)n2-c2ccccc2)o1,-14.5%,42.8,-2.0%,7.1%,-4.3,-8.6%[46.1 µM]
CCOC(=O)CSc1nnc(CNC(=O)c2ccc(OC)cc2)n1Cc1ccccc1,-6.8%,12.7,-6.6%,6.8%[38.3 µM],1.7,-11.0%[46.1 µM]
COC(=O)c1cccc(N2CCCC2=O)c1,.,.,.,.,.,14.3%
CCCC(=O)Nc1ccccc1NC(=O)CCC,-16.4%,20.6,5.5%,14.2%[38.3 µM],-8.0,-2.4%[46.1 µM]
Cc1ccccc1N1C(=O)c2sc3nc4c(c(=O)n3c2C1=O)CCC4,31.6µM*,-3.8,28.2µM*,-2.0%[38.3 µM],4.4,?
NS(=O)(=O)c1ccc(CCNS(=O)(=O)c2ccccc2)cc1,.,.,8.91µM*,3.3%,.,8.9%
CCn1nnnc1-c1ccc(OC)c(S(=O)(=O)Nc2ccc(C)c(C)c2)c1,-6.2%,?,7.08µM*,-11.8%[38.3 µM],3.4,6.6%[46.1 µM]
